# Assay results reported in PubChem BioAssay (Tox21).
# Results filed as inconclusive are left out. A number with no mark means an inactive call. Active and inactive are the calls of the source. The call rests on the fitted dose curve; in most records, active means well fitted cell-killing curve with a large enough effect in the repeat runs; inconclusive means weak or mixed curves, or effect the other way; inactive means flat fitted curve, though single readings scatter.
# Test: qHTS RealTime-Glo MT Cell Viability Assay in HEK293 cells - 24 hour (AID 1224886); further: nearly all actives have a fitted effect of over 50% in size; on activity change, negative = cytotoxicity: top concentration of the series differs between compounds
# Conditions: RealTime-Glo luminescence; series mostly up to 76.8 µM; activity change, negative = cytotoxicity: at the top concentration
# Excerpt: National Center for Advancing Translational Sciences [NCATS]
# NIH Chemical Genomics Center [NCGC]
# U.S. Environmental Protection Agency [EPA]
# National Institutes of Environmental Health Sciences [NIEHS]
# National Toxicology Program [NTP]
# U.S. Food and Drug Administration [FDA]
# Measure of cell viability is critical in the cell-base assay. Analysis of cell viability is necessary for the characterization of cell responses to cytotoxic drugs and environmental stress. A RealTime-Glo MT Cell Viability Assay to monitor cell viability in real time of continues cell culture during 40 hours of compound treatment was used to screen Tox21 10K library compounds in Hek293 cells. The RealTime-Glo MT Cell Viability Assay is a nonlytic, homogeneous, bioluminescent method to measure cell viability in real time using a simple, plate-based method. The assay involves adding NanoLuc luciferase and a cell-permeant prosubstrate to cells in culture. Viable cells reduce the proprietary prosubstrate to generate a substrate for NanoLuc luciferase. This substrate diffuses from cells into the surrounding culture medium, where it is rapidly used by the NanoLuc Enzyme to produce a luminescent signal. The signal correlates with the number of viable cells, making the assay well suited for cytotoxicity studies.
# Tox21 Assay Protocol Summary:
# The mixture of Hek293 cell suspension and reagents were dispensed at 600cells/6 ul/well in 1536-well tissue culture treated black solid bottom plates using a Multidrop dispenser. After the assay plates were incubated at a 37 C/5% CO2 incubator for 5 hours, 23 nL of compounds dissolved in DMSO, positive and negative controls was transferred to the assay plate by a pintool work station. The plates were incubated at 37 C for 40 hours. The luminescence intensity were measured at 0h, 8h, 16h, 24h, 32h and 40h time points using ViewLux plate reader during compound treatment.
# On the % scale 0 is the no-effect control and ±100 the full control effect; potency means the concentration at half of the fitted maximal effect.
Structure (SMILES),Potency,"activity change, negative = cytotoxicity"
COC(=O)c1nc(Cl)c(Cl)nc1N,9.52 µM (active),–
Cc1ccc(CO)cc1,–,13.4%
CCOC(=O)OC(C)OC(=O)[C@@H]1N2C(=O)[C@@H](NC(=O)[C@H](N)c3ccccc3)[C@H]2SC1(C)C (stereo not given in full),–,-0.198% [at 35.3 µM]
C[C@@H]1CN(CCCn2c3ccccc3c3ccccc32)C[C@H](C)N1,23.9 µM (active),–
CC(C)Nc1cccnc1N1CCN(C(=O)c2cc3cc(NS(C)(=O)=O)ccc3[nH]2)CC1,–,-13.7% [at 35.3 µM]
O=C1c2ccccc2C(=O)c2c(O)c(O)cc(O)c21,–,7%
CCCCCCCCCCCCCCN(CCO)CCO,21.9 µM (active),–
CC(C)C=O,–,-0.847%
CC1(C)S[C@@H]2[C@H](NC(=O)C(c3ccccc3)S(=O)(=O)O)C(=O)N2[C@H]1C(=O)O (stereo not given in full),–,0.0126% [at 35.3 µM]
C=C1C[C@@]23CC[C@H]4[C@@](C)(CCC[C@@]4(C)C(=O)O[C@@H]4O[C@H](CO)[C@@H](O)[C@H](O)[C@H]4O)[C@@H]2CC[C@]1(O[C@@H]1O[C@H](CO)[C@@H](O)[C@H](O[C@@H]2O[C@H](CO)[C@@H](O)[C@H](O)[C@H]2O)[C@H]1O[C@@H]1O[C@H](CO)[C@@H](O)[C@H](O)[C@H]1O)C3,–,3.75%
O=C1NC(=O)c2cc([N+](=O)[O-])ccc21,–,-2.4%
Cc1cc(C)cc(N)c1,–,0.0198%
COc1ncnc(NS(=O)(=O)c2ccc(N)cc2)c1OC,–,0.453% [at 35.3 µM]
CC(=O)Nc1ccc(C)cc1C,–,-10.2%
O=C1Cc2ccccc2N1c1c(Cl)cccc1Cl,38.9 µM (active),–
Cc1ccccc1S,–,-14.4% [at 35.3 µM]
C[C@@H](O)[C@H]1C(=O)N2C(C(=O)O)=C([C@H]3CCCO3)S[C@H]12,–,8.23% [at 35.3 µM]
CCC1CO1 (stereo not given),–,5.04%
CC(C)COCC(CN(Cc1ccccc1)c1ccccc1)N1CCCC1 (stereo not given),15.1 µM (active),–
CN1CC(=O)N2[C@H](c3ccc4c(c3)OCO4)c3[nH]c4ccccc4c3C[C@@H]2C1=O,–,-14.9% [at 35.3 µM]

Structure (SMILES),Potency,"activity change, negative = cytotoxicity"
COc1cc(C(=O)NC2CCN(C)CC2)ccc1Nc1ncc2c(n1)N(C1CCCC1)CC(F)(F)C(=O)N2C,0.1 µM (active),–
CCN(CC)CCNC(=O)COc1ccc(OC)cc1,–,13.5% [at 35.3 µM]
O=C(Nc1cccc2c(=O)cc(-c3nn[nH]n3)oc12)c1ccc(OCCCCc2ccccc2)cc1,–,3.54% [at 35.3 µM]
O=c1cc(-c2ccccc2)oc2ccc3ccccc3c12,–,-7.94%
Clc1cc(Cl)nc(Cl)n1,–,28.3%
c1ccc2c(c1)CCc1ccccc1N2,–,-14.2% [at 35.3 µM]
CC(=O)c1cc2ccccc2s1,–,2.36% [at 35.3 µM]
C=C(C)CCCC(C)CCO (stereo not given),–,-16.9%
CCOc1ccccc1O[C@H](c1ccccc1)[C@H]1CNCCO1,–,-0.0872% [at 35.3 µM]
C[C@]1(Cn2ccnn2)[C@H](C(=O)O)N2C(=O)C[C@H]2S1(=O)=O,–,2.85% [at 35.3 µM]
CC=C(Cl)Cl,–,10%
CC1(C)[C@@H](OC(=O)CCC(=O)O)CC[C@]2(C)[C@H]3C(=O)C=C4[C@@H]5C[C@@](C)(C(=O)O)CC[C@]5(C)CC[C@@]4(C)[C@]3(C)CC[C@@H]12,–,11.6% [at 35.3 µM]
C(=C\c1ccccc1)/c1ccccc1,–,7.38%
CCCCCCCCCCC(=O)O,–,2.23%
CC(=O)Oc1ccc([N+](=O)[O-])cc1CCl,4.36 µM (active),–
CCn1cc(C(=O)O)c(=O)c2cc(F)c(N3CCNCC3)cc21,–,8.23% [at 35.3 µM]
O=C(O)CCCCCCCCCCCBr,–,-2.65%
CC1CC(OC(=O)C(O)c2ccccc2)CC(C)(C)N1C (stereo not given),–,2.95% [at 35.3 µM]
O=C(O)c1ccc(OCCCOc2ccc(C(=O)O)cc2)cc1,–,2.46% [at 35.3 µM]
OC1(c2ccccc2)CCNCC1,–,6.16% [at 35.3 µM]
